Source: PubChem BioAssay (several laboratories)
This is a sample that favours compounds with a hit; in the whole collection about 1.7% have one here.
LYP inh 2 = LYP (human) phosphatase inhibition | recombinant LYP catalytic domain, DiFMUP fluorescence | 0.21% of 96,000 active | AID 640 | inhibition, % at 2 µM;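 active = inhibition at 2 µM at or above a set limit, the screen mean plus 3 SD, cut at about 24% in these data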;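 also: 0% = DMSO with enzyme and 100% = enzyme fully blocked by orthovanadate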
Measles CPE = protection of cells from measles virus; 1.5% of 140,000 active; Measles virus-infected cells, CPE protection, absorbance; AID 841; protection (pct of control), % at 4 µM; in the data active = protection mostly above about 24%, no sharp cut-off; inactive = mostly below about 26%
PTPN22 act = LYP (human) phosphatase activation. recombinant LYP, DiFMUP fluorescence; 0 = plate median, 100 = signal doubled. 0.11% of 96,000 active. activation, % at 2 µM;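 active = activation at 2 µM above a set limit, the mean plus 5 SD, cut at about 37% in these data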
The depositor's hits bear a star; / = no result given.

SMILES | LYP inh 2 | Measles CPE | PTPN22 act
COC(=O)C1C(=O)c2c([nH]c(C(=O)OC3CCCC3C)c2C)CC1C (stereo not given) | / | 25 | /
CCCCCCc1ccc(-c2ncc(N)cn2)cc1 | -4 | 8 | 7
O=C(N/N=C/c1cccc([N+](=O)[O-])c1)c1cc2c(ccc3ccccc32)o1 | 35* | 1 | -34
O=C(NCc1ccco1)C1CCCN(S(=O)(=O)c2ccc(-n3cnnn3)cc2)C1 (stereo not given) | / | 21 | /
O=C(Nc1ccc2oc(-c3ccccc3Cl)nc2c1)c1ncn[nH]1 | 2 | 4 | -7
c1ccc(-c2nc(-n3nc4ccccc4n3)nc3ccccc23)cc1 | -2 | 39 | 3
CCN(CC)C(=O)C(C)N(C#N)c1nc(NC(C)C)nc(NC(C)C)n1 (stereo not given) | -2 | 6 | -2
Clc1ccc(-c2nnc3sc(Cc4cccs4)nn23)c(Cl)c1 | 9 | 68* | -11
Cc1cccc(C(=O)Nc2ccccc2SCC2CSc3nc4ccccc4c(=O)n32)c1 (stereo not given) | -4 | 25* | 2
CC(NC(=O)c1cn(C)c2ccc(S(=O)(=O)N3CCCC3)cc2c1=O)c1ccc2c(c1)OCCO2 (stereo not given) | 8 | 2 | -2
CCCC1(C(=O)OC)NC(c2cccc(F)c2)C2C(=O)N(CC)C(=O)C21 (stereo not given) | / | 7 | /
Cc1ccnc(NC(=O)CCC2COc3ccccc3O2)c1 (stereo not given) | -28 | 41* | 27
NC(N)=Nc1nc(C2COc3ccccc3O2)cs1 (stereo not given) | / | 13 | /
COc1ccc(NC(=O)CSc2ccc3c4c(cccc24)C(=O)c2ccccc2-3)cc1 | 26* | 1 | -22
COc1ccc(N2C(=O)CC(N3CCC(O)(c4ccc(Cl)cc4)CC3)C2=O)cc1 (stereo not given) | -2 | 26* | 1
Cc1cc(C)c(C)c(S(=O)(=O)N2CCN(Cc3nc4ccccc4[nH]3)CC2)c1C | 1 | 6 | -4
COc1ccccc1-c1c(C(F)(F)F)oc2cc(OC(=O)c3ccccc3[N+](=O)[O-])ccc2c1=O | -4 | 3 | 3
CC1=CC(C)(C)NC(=S)N1c1cccc2ccccc12 | 1 | 7 | -1
Clc1ccc(-n2nnnc2-c2ccccc2)cc1 | / | 52* | /
C=CCN(CC=C)C(=S)NC(=O)/C=C/c1ccc(C)cc1 | / | 24 | /
Cc1ccc(C(=O)CSC2=C(C#N)C(c3ccco3)C3=C(CC(C)(C)CC3=O)N2)cc1 (stereo not given) | 6 | 1 | -4
CCN(CC)C(=O)C1CCCN(C(=O)Nc2ccccc2)C1 (stereo not given) | 5 | 35* | -3
COc1ccc(C(=O)C(CN2CCOCC2)c2ccccc2)cc1 (stereo not given) | -8 | 9 | 4
CCN(Cc1ccccc1)S(=O)(=O)c1cc(C(=O)NC2CCCCCC2)ccc1OC | / | 2 | /
CCn1c(/N=C/c2ccccc2NS(=O)(=O)c2ccc(C)cc2)nc2ccccc21 | / | 66* | /
SMILES | LYP inh 2 | Measles CPE | PTPN22 act
CCCCC(=O)Nc1ccccc1C(=O)N1CCOCC1 | -3 | 37* | 0
O=C(Nc1ccc2oc(-c3cccc4ccccc34)nc2c1)c1ncn[nH]1 | 52* | 4 | -54
O=C(CCn1c(=O)oc2ccccc21)n1c(=O)oc2ccccc21 | -5 | 26 | 6
Cc1ccc(CNc2cnn(C34CC5CC(CC(C5)C3)C4)c(=O)c2Cl)cc1 | / | 7 | /
Clc1ccc(C2=C3CCCCn4c(-c5ccccc5)c[n+](c43)C2)cc1 | 26* | 3 | -24
CCOc1ccc(NC(=O)COC(=O)c2c(OC)cccc2OC)cc1 | / | 13 | /
Cc1ccc(-c2ccc(/C=N\NC(=O)c3cc4c(ccc5ccccc54)o3)o2)cc1[N+](=O)[O-] | 14 | 51* | -12
O=C(COc1ccc(Br)cc1)N1CCN(c2ccccc2)CC1 | -9 | 35* | 10
CCCc1cc(=O)n2[nH]c(CCc3ccccc3)nc2n1 | 4 | 3 | -3
O=C(c1cccs1)c1no[n+]([O-])c1C(=O)c1cccs1 | 92* | 1 | -91
Cc1cccc2c1CC(C)(C)N/C2=C\C(N)=O | / | 5 | /
Cn1nnnc1SCC(=O)Nc1nc2c(s1)CCCC2 | 3 | 2 | -3
O=C(Nc1ccc(Br)cc1)c1cccn1-c1ncc(C(F)(F)F)cc1Cl | 12 | 13 | -9
Cc1cc(NC(=O)CCN2C(=O)C3C4CCC(C4)C3C2=O)c(C)cc1Br (stereo not given) | 2 | 3 | 1
Cc1cccc(C)c1NC(=O)CCN1C(=O)C2C3CCC(C3)C2C1=O (stereo not given) | -2 | 21* | 7
Cc1ccoc1C(=O)NCc1occc1C(=O)O | / | 41* | /
Cc1ccc(S(=O)(=O)N2CCN(C(=O)CCC(=O)OCC(=O)Nc3cccc(C#N)c3)CC2)cc1 | -2 | 5 | 2
Nc1[nH]c(N=NC(=O)c2ccccc2)c2ccccc12 | / | 19 | /
CCCCn1nc2cc(C(=O)NCCc3cccs3)ccc2c1OCC | -14 | 16 | 12
COc1ccc2c(c1)O[C@@H](c1cccc(C(F)(F)F)c1)[C@H](O)C2=O | / | 7 | /
COc1ccccc1OCc1ccc(C(=O)n2nc(C)c(Cl)c2C)o1 | -4 | 1 | 1
CCOC(=O)c1ccc(NC(=O)C(=O)NCC2CCCO2)cc1 (stereo not given) | -9 | 7 | 12
